# Source: the supplement of paper PMC12819154, “High-throughput peptide-centric local stability assay extends protein–ligand identification to membrane proteins, tissues and bacteria” (Nature Structural & Molecular Biology, 2025)
# Compound: CN[C@@H]1C[C@H]2O[C@@](C)([C@@H]1OC)n1c3ccccc3c3c4c(c5c6ccccc6n2c5c31)C(=O)NC4 [staurosporine]
# Assay: log2 fold change of tryptic peptide abundance, ligand vs vehicle (limited proteolysis) (log2 ratio); higher = more trypsin-susceptible (destabilized)
# Details: ligand concentration: 20 uM; sample: mouse liver crude lysate; replicate design: treated separately
# UniProt Q04735, sequence (Q04735 whole entry): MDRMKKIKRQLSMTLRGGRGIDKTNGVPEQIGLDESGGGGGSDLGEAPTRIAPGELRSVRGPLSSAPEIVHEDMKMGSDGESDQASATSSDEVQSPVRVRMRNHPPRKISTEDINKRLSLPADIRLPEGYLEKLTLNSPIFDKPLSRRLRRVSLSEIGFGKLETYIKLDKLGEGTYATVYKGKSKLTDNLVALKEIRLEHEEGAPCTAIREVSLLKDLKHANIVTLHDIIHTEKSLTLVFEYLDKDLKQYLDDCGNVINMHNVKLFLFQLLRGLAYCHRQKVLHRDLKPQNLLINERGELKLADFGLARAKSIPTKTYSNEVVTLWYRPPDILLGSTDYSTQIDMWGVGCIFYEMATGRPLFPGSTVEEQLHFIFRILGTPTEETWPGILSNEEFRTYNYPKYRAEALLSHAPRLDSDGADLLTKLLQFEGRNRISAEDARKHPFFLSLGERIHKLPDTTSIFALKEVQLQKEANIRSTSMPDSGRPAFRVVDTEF
# UniProt Q80ZW0, sequence (Q80ZW0 whole entry): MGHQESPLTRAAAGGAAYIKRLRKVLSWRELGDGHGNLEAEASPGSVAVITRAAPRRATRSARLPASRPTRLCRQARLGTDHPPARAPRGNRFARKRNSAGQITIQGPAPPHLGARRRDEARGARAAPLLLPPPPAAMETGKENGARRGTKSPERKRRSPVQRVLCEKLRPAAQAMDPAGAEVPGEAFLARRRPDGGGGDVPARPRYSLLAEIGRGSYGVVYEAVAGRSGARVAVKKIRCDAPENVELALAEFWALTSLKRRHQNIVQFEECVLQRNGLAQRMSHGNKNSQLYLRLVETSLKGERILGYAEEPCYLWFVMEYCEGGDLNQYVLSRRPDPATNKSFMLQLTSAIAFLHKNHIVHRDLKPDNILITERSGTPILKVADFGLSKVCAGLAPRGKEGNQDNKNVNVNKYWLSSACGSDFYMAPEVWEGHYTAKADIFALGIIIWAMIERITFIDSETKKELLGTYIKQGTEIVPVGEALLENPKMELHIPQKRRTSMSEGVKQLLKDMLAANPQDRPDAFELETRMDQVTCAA
# UniProt P54823, sequence (P54823 whole entry): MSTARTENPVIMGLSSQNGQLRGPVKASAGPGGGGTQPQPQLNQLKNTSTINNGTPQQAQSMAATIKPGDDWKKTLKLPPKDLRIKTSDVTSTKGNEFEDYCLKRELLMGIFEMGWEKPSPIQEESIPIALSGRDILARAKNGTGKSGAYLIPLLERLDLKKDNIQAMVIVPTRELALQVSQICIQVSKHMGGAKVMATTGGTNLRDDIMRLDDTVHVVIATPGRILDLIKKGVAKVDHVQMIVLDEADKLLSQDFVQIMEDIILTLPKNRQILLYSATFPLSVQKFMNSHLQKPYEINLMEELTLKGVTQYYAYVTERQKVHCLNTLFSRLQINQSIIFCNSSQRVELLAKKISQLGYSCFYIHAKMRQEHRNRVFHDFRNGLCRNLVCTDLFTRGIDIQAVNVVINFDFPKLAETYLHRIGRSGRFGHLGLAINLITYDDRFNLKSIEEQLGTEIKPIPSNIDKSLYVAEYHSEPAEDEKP
# UniProt Q80XL6, sequence (Q80XL6 whole entry): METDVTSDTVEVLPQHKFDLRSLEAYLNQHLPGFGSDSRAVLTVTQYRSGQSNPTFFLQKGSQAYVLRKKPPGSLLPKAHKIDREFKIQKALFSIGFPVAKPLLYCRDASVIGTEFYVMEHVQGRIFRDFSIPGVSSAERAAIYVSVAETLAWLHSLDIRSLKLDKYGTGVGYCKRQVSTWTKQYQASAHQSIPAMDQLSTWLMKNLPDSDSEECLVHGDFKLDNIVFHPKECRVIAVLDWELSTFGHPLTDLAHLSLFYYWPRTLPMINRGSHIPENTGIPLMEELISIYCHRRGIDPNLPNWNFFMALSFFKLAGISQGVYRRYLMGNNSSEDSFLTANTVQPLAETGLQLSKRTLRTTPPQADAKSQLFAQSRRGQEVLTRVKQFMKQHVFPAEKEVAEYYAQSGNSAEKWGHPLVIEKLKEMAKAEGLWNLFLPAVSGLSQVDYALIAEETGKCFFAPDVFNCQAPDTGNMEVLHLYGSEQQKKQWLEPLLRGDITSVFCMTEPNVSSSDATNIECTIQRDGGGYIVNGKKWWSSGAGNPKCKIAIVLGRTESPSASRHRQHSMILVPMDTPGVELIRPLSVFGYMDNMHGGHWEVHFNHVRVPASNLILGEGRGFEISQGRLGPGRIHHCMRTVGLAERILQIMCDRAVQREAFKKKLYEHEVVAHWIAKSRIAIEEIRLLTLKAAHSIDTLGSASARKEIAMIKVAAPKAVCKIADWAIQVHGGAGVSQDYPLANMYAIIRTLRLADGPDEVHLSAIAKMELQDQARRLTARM
# UniProt Q64459, sequence (Q64459 whole entry): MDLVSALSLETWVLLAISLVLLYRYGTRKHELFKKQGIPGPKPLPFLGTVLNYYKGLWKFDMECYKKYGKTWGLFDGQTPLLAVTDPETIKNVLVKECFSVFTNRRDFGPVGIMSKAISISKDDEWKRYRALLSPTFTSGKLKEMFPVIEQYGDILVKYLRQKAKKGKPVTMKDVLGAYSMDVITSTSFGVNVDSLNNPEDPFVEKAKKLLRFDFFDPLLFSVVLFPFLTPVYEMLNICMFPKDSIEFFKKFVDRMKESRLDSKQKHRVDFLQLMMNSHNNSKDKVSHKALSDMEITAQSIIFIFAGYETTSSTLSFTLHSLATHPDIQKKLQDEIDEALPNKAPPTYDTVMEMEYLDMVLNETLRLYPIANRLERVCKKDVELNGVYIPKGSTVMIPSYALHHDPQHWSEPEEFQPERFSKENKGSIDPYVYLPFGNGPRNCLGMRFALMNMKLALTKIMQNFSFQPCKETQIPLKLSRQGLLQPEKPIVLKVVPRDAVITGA
# UniProt Q9DCQ2, sequence (Q9DCQ2 whole entry): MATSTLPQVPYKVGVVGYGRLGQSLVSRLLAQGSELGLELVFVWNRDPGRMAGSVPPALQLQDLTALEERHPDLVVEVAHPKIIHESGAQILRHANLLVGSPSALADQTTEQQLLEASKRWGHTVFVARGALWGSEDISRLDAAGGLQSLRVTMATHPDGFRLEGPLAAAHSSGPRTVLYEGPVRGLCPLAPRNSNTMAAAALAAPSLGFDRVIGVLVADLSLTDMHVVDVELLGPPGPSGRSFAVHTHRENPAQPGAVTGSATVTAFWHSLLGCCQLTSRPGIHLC
# UniProt Q9JK48, sequence (Q9JK48 whole entry): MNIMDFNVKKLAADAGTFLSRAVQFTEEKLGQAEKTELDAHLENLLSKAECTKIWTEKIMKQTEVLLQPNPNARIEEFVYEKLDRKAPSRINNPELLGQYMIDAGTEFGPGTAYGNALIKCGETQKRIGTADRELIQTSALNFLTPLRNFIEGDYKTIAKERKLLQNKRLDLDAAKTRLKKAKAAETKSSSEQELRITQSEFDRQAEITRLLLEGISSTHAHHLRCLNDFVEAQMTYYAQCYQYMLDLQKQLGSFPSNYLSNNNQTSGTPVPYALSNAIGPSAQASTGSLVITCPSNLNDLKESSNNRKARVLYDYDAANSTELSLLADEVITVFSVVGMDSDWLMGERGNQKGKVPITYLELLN
# UniProt Q99LB7, sequence (Q99LB7 whole entry): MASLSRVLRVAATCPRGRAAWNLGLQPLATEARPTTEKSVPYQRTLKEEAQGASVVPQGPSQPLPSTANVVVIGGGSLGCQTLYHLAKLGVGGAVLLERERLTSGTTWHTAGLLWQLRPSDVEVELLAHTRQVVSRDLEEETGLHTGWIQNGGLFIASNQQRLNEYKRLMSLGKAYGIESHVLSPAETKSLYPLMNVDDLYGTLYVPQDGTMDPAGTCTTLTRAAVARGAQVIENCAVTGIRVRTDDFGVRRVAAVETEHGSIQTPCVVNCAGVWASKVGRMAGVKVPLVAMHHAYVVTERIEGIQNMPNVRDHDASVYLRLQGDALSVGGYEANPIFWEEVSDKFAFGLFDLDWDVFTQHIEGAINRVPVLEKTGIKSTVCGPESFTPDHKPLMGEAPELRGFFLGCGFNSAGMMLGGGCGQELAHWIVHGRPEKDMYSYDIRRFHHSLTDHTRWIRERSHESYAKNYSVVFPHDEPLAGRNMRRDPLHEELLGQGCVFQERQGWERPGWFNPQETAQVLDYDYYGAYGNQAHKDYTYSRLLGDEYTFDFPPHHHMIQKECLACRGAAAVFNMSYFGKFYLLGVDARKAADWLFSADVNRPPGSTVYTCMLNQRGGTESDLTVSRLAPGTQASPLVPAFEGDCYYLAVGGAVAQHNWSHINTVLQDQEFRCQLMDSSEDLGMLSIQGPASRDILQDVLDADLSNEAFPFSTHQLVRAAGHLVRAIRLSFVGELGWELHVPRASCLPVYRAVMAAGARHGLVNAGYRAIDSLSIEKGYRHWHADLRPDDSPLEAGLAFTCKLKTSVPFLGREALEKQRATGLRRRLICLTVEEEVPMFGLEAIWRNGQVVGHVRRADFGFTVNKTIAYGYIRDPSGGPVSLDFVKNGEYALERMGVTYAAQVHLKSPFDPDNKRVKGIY
# UniProt Q9Z1M4, sequence (Q9Z1M4 whole entry): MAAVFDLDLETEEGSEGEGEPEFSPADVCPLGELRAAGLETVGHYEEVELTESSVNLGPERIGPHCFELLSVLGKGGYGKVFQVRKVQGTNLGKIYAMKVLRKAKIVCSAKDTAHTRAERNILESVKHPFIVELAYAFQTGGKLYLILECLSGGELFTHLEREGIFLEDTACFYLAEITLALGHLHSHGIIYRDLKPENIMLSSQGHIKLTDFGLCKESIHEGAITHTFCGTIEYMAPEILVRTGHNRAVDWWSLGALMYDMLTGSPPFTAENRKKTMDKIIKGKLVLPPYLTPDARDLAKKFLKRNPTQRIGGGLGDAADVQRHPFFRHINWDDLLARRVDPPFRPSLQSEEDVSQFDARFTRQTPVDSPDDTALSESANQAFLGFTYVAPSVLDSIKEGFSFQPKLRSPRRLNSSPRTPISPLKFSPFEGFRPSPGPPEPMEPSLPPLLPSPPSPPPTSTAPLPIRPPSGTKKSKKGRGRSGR
# UniProt P70349, sequence (P70349 whole entry): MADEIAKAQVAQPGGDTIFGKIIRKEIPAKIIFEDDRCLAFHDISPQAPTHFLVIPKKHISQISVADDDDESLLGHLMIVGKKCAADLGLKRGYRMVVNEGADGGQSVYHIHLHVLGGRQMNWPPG
row,Target,log2 fold change
1,"UniProt Q8BWW9 (peptide sequence: VKPPFVPTIR, peptide start residue: 928)",-2.86
2,"UniProt Q80XL6 (peptide sequence: NLPDSDSEECLVHGDFK, peptide start residue: 206)",-0.421
3,"UniProt Q9Z1M4 (peptide sequence: IGPHCFELLSVLGK, peptide start residue: 62)",-0.47
4,"UniProt P30561 (peptide sequence: HKLDFTPIGCDAK, peptide start residue: 285)",-1.1
5,"UniProt P83510 (peptide sequence: NIATYYGAFIK, peptide start residue: 81)",-0.608
6,"UniProt P19253 (peptide sequence: LAHEVGWK, peptide start residue: 141)",0.254
7,"UniProt Q9D826 (peptide sequence: INVCYWR, peptide start residue: 224)",0.236
8,"UniProt Q8CIM7 (peptide sequence: GNPESSFNDKNLR, peptide start residue: 287)",-0.562
9,"UniProt Q8K0D0 (peptide sequence: SKLTENLVALK, peptide start residue: 140)",-2.51
10,"UniProt Q9CXI0 (peptide sequence: NVTHIDQALQEAHR, peptide start residue: 221)",-0.267
11,"UniProt O35492 (peptide sequence: MLEFDPAQR, peptide start residue: 600)",-1.13
12,"UniProt O88455 (peptide sequence: LLVSGFWGVAR, peptide start residue: 390)",0.757
13,"UniProt Q8C9S4 (peptide sequence: QEIEHLK, peptide start residue: 574)",-1.24
14,"UniProt Q80ZW0 (peptide sequence: YSLLAEIGR, peptide start residue: 207)",-0.855
15,"UniProt Q923T9 (peptide sequence: GAILTTMLVSR, peptide start residue: 302)",-0.876
16,"UniProt Q64028 (peptide sequence: PQIAQMSLYER, peptide start residue: 24)",0.725
17,"UniProt P02088 (peptide sequence: DFTPAAQAAFQK, peptide start residue: 122)",0.285
18,"UniProt P56395 (peptide sequence: YYTLEEIQK, peptide start residue: 11)",0.367
19,"UniProt P54823 (peptide sequence: LDLKKDNIQAMVIVPTR, peptide start residue: 158)",1.16

row,Target,log2 fold change
1,"UniProt P70349 (peptide sequence: IIFEDDR, peptide start residue: 31)",-0.309
2,"UniProt Q99LB7 (peptide sequence: AYGIESHVLSPAETK, peptide start residue: 175)",-0.446
3,"UniProt A2ALW5 (peptide sequence: WIYNFNIK, peptide start residue: 263)",0.844
4,"UniProt Q04735 (peptide sequence: LEHEEGAPCTAIR, peptide start residue: 154)",-2.38
5,"UniProt Q3U3Q1 (peptide sequence: VIELPLRPQLSLDCR, peptide start residue: 230)",-2
6,"UniProt Q9WV60 (peptide sequence: LCDSGELVAIKK, peptide start residue: 75)",-4.12
7,"UniProt Q9JK48 (peptide sequence: NFIEGDYK, peptide start residue: 149)",0.247
8,"UniProt Q99JT2 (peptide sequence: LADFGVAGQLTDTQIKR, peptide start residue: 156)",-0.843
9,"UniProt Q9Z1R3 (peptide sequence: TEGRPDMK, peptide start residue: 115)",1.56
10,"UniProt Q64459 (peptide sequence: ALLSPTFTSGK, peptide start residue: 131)",-0.273
11,"UniProt Q9WTU6 (peptide sequence: MLVIDPDKR, peptide start residue: 301)",-1.15
12,"UniProt Q6PDN3 (peptide sequence: VSDVYDIEER, peptide start residue: 1482)",-1.2
13,"UniProt P63158 (peptide sequence: HPDASVNFSEFSKKCSER, peptide start residue: 31)",-0.395
14,"UniProt Q920L1 (peptide sequence: VAPLVQSLCAK, peptide start residue: 402)",0.439
15,"UniProt Q91XU3 (peptide sequence: VYIGEEEKK, peptide start residue: 252)",-1.32
16,"UniProt Q8VEB1 (peptide sequence: DLKPENILLDDYGHIR, peptide start residue: 311)",-0.743
17,"UniProt Q9DCQ2 (peptide sequence: VTMATHPDGFRLEGPLAAAHSSGPR, peptide start residue: 152)",-0.804
18,"UniProt Q6PDI5 (peptide sequence: NLTSNMWR, peptide start residue: 1165)",0.284
19,"UniProt P05132 (peptide sequence: CGKEFTEF, peptide start residue: 344)",2.36
